From PubChem BioAssay
The list is not random: actives were taken first. Their share in the collection is about 7.8%.
VACV mCherry inh: inhibitors of vaccinia virus infection (mCherry reporter signal) | Vaccinia virus mCherry reporter infection, fluorescence | Potency, µM (top dose mostly 36.5 µM), without a hit: at the top dose activity change, negative = inhibition, usual class: inhibitors | 310,000 tested, 0.63% active | AID 720579; calls by dose curve; tested in A549 cells; further: potency means the concentration at half of the fitted maximal effect; nearly all actives have a fitted effect of over 35% in size
Vaccinia Venus: inhibitors of vaccinia virus (Venus reporter); Vaccinia virus Venus reporter expression, fluorescence; Potency, µM (top dose mostly 36.5 µM), for inactives: top-dose activity change, negative = inhibition, most hits filed as inhibitors; 330,000 tested, 0.46% active; calls by dose curve; tested in A549 cells; further: potency means the concentration at half of the fitted maximal effect; nearly all actives have a fitted effect of over 30% in size
HCMV inh: blocks human cytomegalovirus replication; HFF cells, HCMV-luciferase reporter, 72 h; active compounds read low; activity change, negative = inhibition, % at 57.5 µM; 410,000 tested, 4.5% active; in the data active means activity change below about -60%; inconclusive means no clear call, values can overlap the other calls; inactive means above about -39%
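HFF cells seeded 16 h at 37C, treated with compounds, infected with luciferase-reporter HCMV at MOI 1 PFU/cell; luciferase read at 72 h post infection, normalized to buffer-only and Salinomycin controls.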
Marburg entry inh: blocks Marburg virus binding to or entry into cells; Marburg virus pseudotyped entry inhibition, cell reporter; Potency, µM (titrated, usually from 37.8 µM), for the others: at the top dose activity change, negative = inhibition, usual class: inhibitors; 300,000 tested, 1.8% active; AID 540276; calls by dose curve; tested in HEK293 cells; further: potency means the concentration at half of the fitted maximal effect
Lassa entry inh: inhibitors of Lassa virus binding or cell entry. Potency, µM (top dose mostly 37.9 µM), for inactives: at the highest dose activity change, negative = inhibition, most hits filed as inhibitors. 300,000 tested, 1.2% active. AID 540256. Lassa virus pseudotype entry inhibition, cell reporter; calls by dose curve; tested in HEK293 cells; further: potency means the concentration at half of the fitted maximal effect; nearly all actives have a fitted effect of over 50% in size
HCV inhibitor: inhibitors of hepatitis C virus infection. Potency, µM (top dose mostly 41.8 µM), for inactives: at the top dose activity change, negative = inhibition, usual class: inhibitors. Huh7.5.1 HCVcc-Cre infection, luciferase reporter, 44 h. 340,000 tested, 3.4% active; active means well fitted inhibition curve with a large enough effect; inconclusive means small, poorly fitted or top-dose-only effect, or another doubt; inactive means no such curve, though single readings can be large or run the other way; further: potency means the concentration at half of the fitted maximal effect
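Infectious HCVcc-Cre (~0.5 moi) was added to cells just after compound, with cells seeded 4 h earlier at 1,000 per well. Luciferase activity after 44 h culture reported infection; substrate was incubated 15 min at room temperature before reading.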
The depositor's hits bear a star; [ ] = remark or other dose. On the % scale 0 is the no-effect control and ±100 the full control effect.

How did COC1=CC2C(=O)C(C(c3ccccc3)C2C)C1(C)O (configuration not stated) do in these assays?
Marburg entry inh: 0.9%[14.2 µM]

Results for O=C(Cn1cc(SCc2cccc(F)c2)c2ccccc21)N1CCCC1 ?
VACV mCherry inh: -14.3%; Vaccinia Venus: -19.7%; HCMV inh: 29.2; Lassa entry inh: 11.5%[46.1 µM]

Results for CCOc1ccc(S(=O)(=O)N2CCN(c3ccccc3)CC2)cc1C(N)=O ?
VACV mCherry inh: -11.7%; Vaccinia Venus: -1.3%; HCMV inh: 0.3; Marburg entry inh: inconclusive; Lassa entry inh: 4.3%[46.1 µM]

Results for COc1ccc(N=C(N)SCc2ccccn2)cc1 ?
VACV mCherry inh: 11.2µM*; Vaccinia Venus: 11.2µM*; HCMV inh: -17.4; Marburg entry inh: -23.5%; Lassa entry inh: inconclusive; HCV inhibitor: inconclusive

How did O=C(Nc1cccc2ncccc12)c1ccc(-c2ccc(Br)cc2)o1 do in these assays?
HCMV inh: 17.9; Marburg entry inh: inconclusive; Lassa entry inh: -0.6%; HCV inhibitor: -20.3%

What do the screens show for `Cc1ccc(-n2ncc(C(=O)NCc3ccccc3C)c2-n2cccc2)cc1`?
VACV mCherry inh: -14.1%; Vaccinia Venus: -16.2%; HCMV inh: inconclusive; Lassa entry inh: 3.0%[46.1 µM]

What do the screens show for `CC(C)CN(CC(C)C)S(=O)(=O)c1ccc(C(=O)Nc2sc3c(c2C(N)=O)CC(C)(C)NC3(C)C)cc1`?
VACV mCherry inh: -4.5%; Vaccinia Venus: -13.8%; HCMV inh: -97.1*; Lassa entry inh: -26.6%[46.1 µM]

Results for COc1cccc(CNC(=O)CN(c2ccc(C)cc2)S(=O)(=O)N(C)C)c1OC ?
VACV mCherry inh: -2.3%; Vaccinia Venus: 5.1%; HCMV inh: -17.7; Marburg entry inh: 7.6%[46.1 µM]; Lassa entry inh: -0.1%[46.1 µM]

What do the screens show for `COc1cc(SC)ccc1C(=O)Nc1ccc(Cl)cn1`?
VACV mCherry inh: -12.0%; Vaccinia Venus: -0.1%; HCMV inh: -74.9*; Marburg entry inh: 1.12µM*; Lassa entry inh: inconclusive; HCV inhibitor: 6.8%

Results for COc1ccccc1NC(=O)NCCCl ?
VACV mCherry inh: 10µM*; Vaccinia Venus: 10µM*; HCMV inh: 50.3; Marburg entry inh: -2.9%; Lassa entry inh: 24.7%; HCV inhibitor: -0.9%

How did Cc1ccc(C(=O)OCC(=O)c2cc(C)n(CC3CCCO3)c2C)cc1 (configuration not stated) do in these assays?
VACV mCherry inh: inactive; Vaccinia Venus: -15.0%; HCMV inh: 10.0; Marburg entry inh: inconclusive; Lassa entry inh: -10.1%; HCV inhibitor: inconclusive

Results for COc1ccccc1NC(=O)N1CCN(c2ccc(F)cc2)CC1 ?
VACV mCherry inh: -13.2%; Vaccinia Venus: -3.4%; HCMV inh: -16.5; Marburg entry inh: 9.6%[46.1 µM]; Lassa entry inh: 8.9%; HCV inhibitor: -13.4%

What do the screens show for `CN1CCN(C(=O)CCN2C(=O)/C(=C/c3ccccc3Cl)SC2=S)CC1`?
VACV mCherry inh: -0.5%; Vaccinia Venus: 55.9%; HCMV inh: -84.7*; Marburg entry inh: inconclusive; Lassa entry inh: -29.8%[46.1 µM]; HCV inhibitor: inconclusive

How did CC(NS(=O)(=O)OCC(Cl)(Cl)Cl)c1ccc(C(C)(C)C)cc1 (configuration not stated) do in these assays?
VACV mCherry inh: 11.2µM*; Vaccinia Venus: 20µM*; HCMV inh: 37.5; HCV inhibitor: inconclusive

How did c1cncc(OC2CCN(Cc3ccc4c(c3)CN(Cc3ccc5c(c3)OCO5)CCO4)CC2)c1 do in these assays?
VACV mCherry inh: -7.4%; Vaccinia Venus: -8.4%

Results for COc1ccc(OCc2cc(=O)c3ccc4c(c3o2)C=CC(C)(C)O4)cc1OC ?
VACV mCherry inh: inactive; Vaccinia Venus: -19.7%; HCMV inh: 10.6; HCV inhibitor: inconclusive

Results for N#Cc1ccccc1NS(=O)(=O)c1ccc(N2CCCCS2(=O)=O)cc1 ?
VACV mCherry inh: 2.7%; Vaccinia Venus: -1.5%; HCMV inh: 7.9; Lassa entry inh: -4.1%[46.1 µM]

What do the screens show for `CCc1ccc(Nc2n[n+](-c3ccccc3)c(-c3cccc(C)c3)s2)cc1`?
VACV mCherry inh: -9.6%; Vaccinia Venus: -25.4%; HCMV inh: -19.1; HCV inhibitor: 31.6µM*

How did CCCc1c(-c2ccc(F)cc2F)ncn1Cc1ccccc1OC do in these assays?
VACV mCherry inh: -5.3%; Vaccinia Venus: -14.1%; HCMV inh: -78.3*

How did CN(c1ccccc1)c1nc(N)c([N+](=O)[O-])c(Nc2ccccc2)n1 do in these assays?
HCMV inh: -11.2; HCV inhibitor: 5.62µM*

Results for O=C(Nc1cccc(O)c1)c1noc2c1CCCCC2 ?
VACV mCherry inh: -15.1%; Vaccinia Venus: -10.2%; HCMV inh: -60.6*; Marburg entry inh: inconclusive; Lassa entry inh: inconclusive; HCV inhibitor: -18.0%

What do the screens show for `Cc1cccc(OCCSc2nc3ccc(NC(=O)COc4ccccc4F)cc3s2)c1`?
VACV mCherry inh: -28.4%; Vaccinia Venus: -19.2%; HCMV inh: inconclusive; Marburg entry inh: -1.1%[46.1 µM]; Lassa entry inh: 6.9%[46.1 µM]

What do the screens show for `Cc1cc(-c2ccc(C(C)C)c(S(=O)(=O)N3CCN(c4ccccn4)CC3)c2)on1`?
HCMV inh: 0.0; HCV inhibitor: 11.2µM*

What do the screens show for `O=C1NC(c2cccc3ccccc23)Nc2ccccc21` (configuration not stated)?
VACV mCherry inh: inconclusive; Vaccinia Venus: inconclusive; HCMV inh: -69.0*; Marburg entry inh: inconclusive; Lassa entry inh: inconclusive; HCV inhibitor: 0.3%

How did O=c1c2ccccc2nc2n1CCCCC2 do in these assays?
VACV mCherry inh: inactive; Vaccinia Venus: -14.4%; HCMV inh: -24.3; Marburg entry inh: 15.5%; Lassa entry inh: -9.7%; HCV inhibitor: 5.1%

How did Oc1c(C(c2ccc(F)cc2)N2CCCC2)sc2nc(-c3ccco3)nn12 (configuration not stated) do in these assays?
VACV mCherry inh: 4.2%; Vaccinia Venus: 3.3%; HCMV inh: 7.6; Lassa entry inh: inconclusive

Results for CCOc1ccc(NC(=O)c2c(C)nn(-c3ccc(F)cc3)c2-n2cccc2)cc1 ?
VACV mCherry inh: -1.6%; Vaccinia Venus: 0.3%; HCMV inh: 1.7; Lassa entry inh: inconclusive

How did CSc1ccc(C2=CC(=O)C[C@H](c3ccc4c(c3)OCO4)C2)cc1 do in these assays?
VACV mCherry inh: inactive; Vaccinia Venus: -13.8%; HCMV inh: -64.3*; HCV inhibitor: 17.0%
